# Experimental data taken from PubChem BioAssay AID1159580 (chemical genetic matrix, 2015).
# Hit rate of the full screen: of about 5,500 compounds, about 2,000 (36%) were called active. Not shown: some 18% with an inconclusive outcome. Some of the results follow. Unmarked numbers belong to inactive results. Rule as the data show it: active = normalized growth mostly below about 0.91 (no sharp cut-off); inconclusive = no clear call, values can overlap the other calls; inactive = mostly above about 0.92.
# Assay: chemical genetic growth profiling, strain panel (AID 1159580);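 also: tested at 20 µM; growth read once vehicle control cultures reached saturation at 30 °C; 1 = growth at the plate median or of vehicle wells; lower values mean less growth of the strain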
# Details: growth OD
# [1] = S. cerevisiae deletion strains, locus YMR307W, strain GAS1, stronger effect = lower value
# [2] = S. cerevisiae deletion strains, locus YJL095W, strain BCK1, stronger effect = lower value
compound,measurement,setting,value
NC/C=C\C(=O)O,normalized growth,"S. cerevisiae deletion strains, locus YAL013W, strain DEP1, stronger effect = lower value",1
same,normalized growth,"S. cerevisiae deletion strains, locus YAL040C, strain CLN3, stronger effect = lower value",0.994
same,normalized growth,"S. cerevisiae deletion strains, locus YER002W, strain NOP16, stronger effect = lower value",1.01
same,normalized growth,"S. cerevisiae deletion strains, locus YGR229C, strain SMI1, stronger effect = lower value",1.02
same,normalized growth,[1],1
same,normalized growth,"S. cerevisiae deletion strains, locus YNL175C, strain NOP13, stronger effect = lower value",1
same,normalized growth,"S. cerevisiae deletion strains, locus YNL197C, strain WHI3, stronger effect = lower value",0.985
same,normalized growth,"S. cerevisiae deletion strains, locus YNL224C, strain SQS1, stronger effect = lower value",0.993
same,normalized growth,"S. cerevisiae deletion strains, locus YOR083W, strain WHI5 (second series), stronger effect = lower value",1.02
CCC(C)c1cnc(CC(C)C)c(=O)n1O (centres undefined),normalized growth,"S. cerevisiae deletion strains, locus YBR021W, strain FUR4, stronger effect = lower value",1.01
same,normalized growth,"S. cerevisiae deletion strains, locus YBR229C, strain ROT2, stronger effect = lower value",1.01
same,normalized growth,"S. cerevisiae deletion strains, locus YCL029C, strain bik1, stronger effect = lower value",1.02
same,normalized growth,"S. cerevisiae deletion strains, locus YDL035C, strain GPR1, stronger effect = lower value",0.818 (active)
same,normalized growth,"S. cerevisiae deletion strains, locus YDL074C, strain BRE1, stronger effect = lower value",0.876
same,normalized growth,"S. cerevisiae deletion strains, locus YDL101C, strain DUN1, stronger effect = lower value",1.02
same,normalized growth,"S. cerevisiae deletion strains, locus YDL134C, strain PPH21, stronger effect = lower value",1.04
same,normalized growth,"S. cerevisiae deletion strains, locus YDL185W, strain tfp1, stronger effect = lower value",0.231 (active)
same,normalized growth,"S. cerevisiae deletion strains, locus YDL192W, strain arf1, stronger effect = lower value",0.933
same,normalized growth,"S. cerevisiae deletion strains, locus YDR101C, strain arx1, stronger effect = lower value",0.993
same,normalized growth,"S. cerevisiae deletion strains, locus YDR162C, strain NBP2, stronger effect = lower value",0.545 (active)
same,normalized growth,"S. cerevisiae deletion strains, locus YDR318W, strain mcm21, stronger effect = lower value",1.03
same,normalized growth,"S. cerevisiae deletion strains, locus YDR388W, stronger effect = lower value",1.02
same,normalized growth,"S. cerevisiae deletion strains, locus YDR502C, strain sam2, stronger effect = lower value",0.967
same,normalized growth,"S. cerevisiae deletion strains, locus YEL061C, strain CIN8, stronger effect = lower value",0.846 (active)
same,normalized growth,"S. cerevisiae deletion strains, locus YER110C, stronger effect = lower value",1.02
same,normalized growth,"S. cerevisiae deletion strains, locus YER155C, strain BEM2, stronger effect = lower value",1.01
same,normalized growth,"S. cerevisiae deletion strains, locus YER167W, strain BCK2, stronger effect = lower value",0.998
same,normalized growth,"S. cerevisiae deletion strains, locus YGL078C, strain dbp3, stronger effect = lower value",0.87 (active)
same,normalized growth,"S. cerevisiae deletion strains, locus YGL086W, strain mad1, stronger effect = lower value",0.946
same,normalized growth,"S. cerevisiae deletion strains, locus YGL248W, strain PDE1, stronger effect = lower value",1.04
same,normalized growth,"S. cerevisiae deletion strains, locus YGR078C, strain PAC10, stronger effect = lower value",0.905
same,normalized growth,"S. cerevisiae deletion strains, locus YGR135W, strain pre9, stronger effect = lower value",0.977
same,normalized growth,"S. cerevisiae deletion strains, locus YGR252W, strain gcn5, stronger effect = lower value",1.1
same,normalized growth,"S. cerevisiae deletion strains, locus YHR079C, strain IRE1 (second series), stronger effect = lower value",1.02
same,normalized growth,"S. cerevisiae deletion strains, locus YHR094C, strain hxt1, stronger effect = lower value",1.01
same,normalized growth,"S. cerevisiae deletion strains, locus YHR129C, strain ARP1, stronger effect = lower value",0.894 (active)
same,normalized growth,"S. cerevisiae deletion strains, locus YHR200W, strain rpn10, stronger effect = lower value",0.961
same,normalized growth,"S. cerevisiae deletion strains, locus YIL066C, strain RNR3, stronger effect = lower value",0.994
same,normalized growth,"S. cerevisiae deletion strains, locus YIL073C, strain SPO22, stronger effect = lower value",1.18
same,normalized growth,"S. cerevisiae deletion strains, locus YIL125W, strain kgd1, stronger effect = lower value",0.815 (active)
same,normalized growth,"S. cerevisiae deletion strains, locus YIR030C, strain dcg1, stronger effect = lower value",1.01
same,normalized growth,[2],0.981
same,normalized growth,"S. cerevisiae deletion strains, locus YJL134W, strain LCB3, stronger effect = lower value",0.993
same,normalized growth,"S. cerevisiae deletion strains, locus YJL168C, strain set2, stronger effect = lower value",1.02
same,normalized growth,"S. cerevisiae deletion strains, locus YJL187C, strain SWE1 (second series), stronger effect = lower value",1.01
same,normalized growth,"S. cerevisiae deletion strains, locus YJR043C, strain POL32, stronger effect = lower value",0.645 (active)
same,normalized growth,"S. cerevisiae deletion strains, locus YJR075W, strain HOC1, stronger effect = lower value",0.837 (active)
same,normalized growth,"S. cerevisiae deletion strains, locus YKL009W, strain mrt4, stronger effect = lower value",0.936
same,normalized growth,"S. cerevisiae deletion strains, locus YKL068W, stronger effect = lower value",0.864 (active)
same,normalized growth,"S. cerevisiae deletion strains, locus YKL085W, strain MDH1 (second series), stronger effect = lower value",0.771 (active)
same,normalized growth,"S. cerevisiae deletion strains, locus YKL085W, strain MDH1, stronger effect = lower value",0.771 (active)
same,normalized growth,"S. cerevisiae deletion strains, locus YKR001C, strain vps1, stronger effect = lower value",0.963
same,normalized growth,"S. cerevisiae deletion strains, locus YLR039C, strain RIC1, stronger effect = lower value",0.771
same,normalized growth,"S. cerevisiae deletion strains, locus YLR058C, strain SHM2, stronger effect = lower value",1.02
same,normalized growth,"S. cerevisiae deletion strains, locus YLR102C, strain apc9, stronger effect = lower value",1.02
same,normalized growth,"S. cerevisiae deletion strains, locus YLR262C, strain YPT6, stronger effect = lower value",0.806
same,normalized growth,"S. cerevisiae deletion strains, locus YLR268W, strain sec22, stronger effect = lower value",1.01
same,normalized growth,"S. cerevisiae deletion strains, locus YLR371W, strain rom2, stronger effect = lower value",1.04
same,normalized growth,"S. cerevisiae deletion strains, locus YLR418C, strain cdc73, stronger effect = lower value",0.991
same,normalized growth,"S. cerevisiae deletion strains, locus YML016C, strain PPZ1, stronger effect = lower value",1.01
same,normalized growth,"S. cerevisiae deletion strains, locus YML032C, strain rad52, stronger effect = lower value",1.01
same,normalized growth,"S. cerevisiae deletion strains, locus YML124C, strain tub3, stronger effect = lower value",1.02
same,normalized growth,"S. cerevisiae deletion strains, locus YMR078C, strain ctf18, stronger effect = lower value",1.01
same,normalized growth,"S. cerevisiae deletion strains, locus YMR223W, strain ubp8, stronger effect = lower value",1.01
same,normalized growth,[1],0.534 (active)
same,normalized growth,"S. cerevisiae deletion strains, locus YNL067W, strain RPL9B, stronger effect = lower value",0.955
same,normalized growth,"S. cerevisiae deletion strains, locus YNL153C, strain GIM3, stronger effect = lower value",0.881
same,normalized growth,"S. cerevisiae deletion strains, locus YNL233W, strain BNI4, stronger effect = lower value",0.969
same,normalized growth,"S. cerevisiae deletion strains, locus YNL250W, strain rad50, stronger effect = lower value",0.906
same,normalized growth,"S. cerevisiae deletion strains, locus YNL271C, strain bni1, stronger effect = lower value",0.78 (active)
same,normalized growth,"S. cerevisiae deletion strains, locus YNL298W, strain CLA4, stronger effect = lower value",0.708 (active)
same,normalized growth,"S. cerevisiae deletion strains, locus YNL307C, strain MCK1, stronger effect = lower value",1.02
same,normalized growth,"S. cerevisiae deletion strains, locus YNL322C, strain KRE1, stronger effect = lower value",0.579 (active)
same,normalized growth,"S. cerevisiae deletion strains, locus YNR052C, strain pop2, stronger effect = lower value",1.03
same,normalized growth,"S. cerevisiae deletion strains, locus YOL006C, strain TOP1, stronger effect = lower value",1.21
same,normalized growth,"S. cerevisiae deletion strains, locus YOL012C, strain htz1",0.477
same,normalized growth,"S. cerevisiae deletion strains, locus YOL147C, strain pex11, stronger effect = lower value",1
same,normalized growth,"S. cerevisiae deletion strains, locus YOR061W, strain CKA2, stronger effect = lower value",0.997
same,normalized growth,"S. cerevisiae deletion strains, locus YOR069W, strain VPS5, stronger effect = lower value",0.998
same,normalized growth,"S. cerevisiae deletion strains, locus YOR136W, strain idh2, stronger effect = lower value",1.03
same,normalized growth,"S. cerevisiae deletion strains, locus YOR144C, strain elg1, stronger effect = lower value",1.01
same,normalized growth,"S. cerevisiae deletion strains, locus YOR184W, strain ser1, stronger effect = lower value",0.957
same,normalized growth,"S. cerevisiae deletion strains, locus YOR316C, strain cot1, stronger effect = lower value",1.03
same,normalized growth,"S. cerevisiae deletion strains, locus YPL055C, strain LGE1, stronger effect = lower value",0.548 (active)
same,normalized growth,"S. cerevisiae deletion strains, locus YPL241C, strain CIN2, stronger effect = lower value",0.717 (active)
same,normalized growth,"S. cerevisiae deletion strains, locus YPR119W, strain clb2, stronger effect = lower value",1.01
same,normalized growth,"S. cerevisiae deletion strains, locus YPR141C, strain kar3, stronger effect = lower value",0.844 (active)
same,normalized growth,"S. cerevisiae deletion strains, locus YPR163C, strain tif3, stronger effect = lower value",1.02
same,normalized growth,"S. cerevisiae deletion strains, locus YPR167C, strain met16, stronger effect = lower value",1.01
same,normalized growth,"S. cerevisiae deletion strains, strain wtn01, stronger effect = lower value",0.902
same,normalized growth,"S. cerevisiae strains, strain wild type, stronger effect = lower value",0.275 (active)
CC(C)c1c(CN(C)C(C)Cc2ccccc2)n(C)n(-c2ccccc2)c1=O (centres undefined),normalized growth,"S. cerevisiae deletion strains, locus YHR030C, strain SLT2, stronger effect = lower value",0.997
same,normalized growth,"S. cerevisiae deletion strains, locus YHR079C, strain IRE1, stronger effect = lower value",1.01
same,normalized growth,[2],0.992
same,normalized growth,"S. cerevisiae deletion strains, locus YJR066W, strain TOR1, stronger effect = lower value",0.938
same,normalized growth,"S. cerevisiae deletion strains, locus YLR113W, strain HOG1, stronger effect = lower value",1.01
same,normalized growth,"S. cerevisiae deletion strains, locus YNL183C, strain NPR1, stronger effect = lower value",0.935
same,normalized growth,"S. cerevisiae deletion strains, locus YOR231W, strain MKK1, stronger effect = lower value",1
same,normalized growth,"S. cerevisiae deletion strains, locus YPL256C, strain CLN2, stronger effect = lower value",0.971
